# Source: PubChem BioAssay (Tox21)
# Active and inactive are the calls of the source. The call rests on the fitted dose curve.
# Target: Androgen receptor (Homo sapiens) (UniProt P10275)
# Assay: qHTS assay to identify small molecule agonists of the androgen receptor (AR) signaling pathway in the presence of an antagonist (AID 1259381); further: nearly all actives have a fitted effect of over 15% in size
# Conditions: MDA-kb2 MMTV-luciferase, AR agonist + nilutamide, 16 h; series mostly up to 92.4 µM; activation: at the top concentration
# Source text: National Center for Advancing Translational Sciences [NCATS] NIH Chemical Genomics Center [NCGC] U.S. Environmental Protection Agency [EPA] National Institutes of Environmental Health Sciences [NIEHS] National Toxicology Program [NTP] Assay overview: Androgen receptor (AR) is an important member of nuclear receptor family. Its signaling plays a critical role in AR-dependent prostate cancer and other androgen related diseases. Considerable attention has been given in the past decades to develop methods to study and screen for the environmental chemicals that have the potential to interfere with metabolic homeostasis, reproduction, developmental and behavioral functions. Therefore AR binding assay for screening against androgen agonists and antagonists can be used to identify potential endocrine disruptors. MDA-kb2 cells (from ATCC, deposited by Wilson et al.) are human breast carcinoma cells that were stably transfected with a luciferase reporter gene under control of the MMTV promoter that contains response elements for both androgen receptor (AR) and glucocorticoid receptor (GR). This particular screening for measuring luciferase reporter gene activity using MDA-kb2 cells against Tox21 10K library compounds is a confirmation study on agonist mode screening in the presence of AR-antagonist compound (Nilutamide) at 3.0uM final concentration.
# Assay Protocol Summary: MDA-kb2 cells (cells cultured without CO2) were dispensed at 3,000 cells/well in 4uL of culture medium into white wall/solid-bottom 1536-well plates (Corning Life Sciences, Corning, NY) using a Multidrop Combi (Thermo Fisher Scientific Inc., Waltham, MA) dispenser. The assay plates were incubated at 37C and 0% CO2 for 5hr. One uL of 3.0uM (final concentration) Nilutamide or assay buffer was added using two separate tips of Flying Reagent Dispenser (FRD, Aurora Discovery, San Diego, CA). Then 23nL of compounds dissolved in DMSO at 15 concentrations and positive controls were transferred to the assay plates using a Pintool station (Wako, San Diego, CA). The assay plates were incubated at 37C and 0% CO2 for 16hr. For luciferase read, 4uL/well ONE-Glo reagent (Promega Corporation, Madison, WI) was added to each well of the assay plates using FRD. After 30min incubation at room temperature, the luminescence signal was measured using a ViewLux plate reader (PerkinElmer, Shelton, CT).
# On the % scale 0 is the no-effect control and ±100 the full control effect.
# Chain of Androgen receptor (Homo sapiens) (P10275 whole entry, looked up): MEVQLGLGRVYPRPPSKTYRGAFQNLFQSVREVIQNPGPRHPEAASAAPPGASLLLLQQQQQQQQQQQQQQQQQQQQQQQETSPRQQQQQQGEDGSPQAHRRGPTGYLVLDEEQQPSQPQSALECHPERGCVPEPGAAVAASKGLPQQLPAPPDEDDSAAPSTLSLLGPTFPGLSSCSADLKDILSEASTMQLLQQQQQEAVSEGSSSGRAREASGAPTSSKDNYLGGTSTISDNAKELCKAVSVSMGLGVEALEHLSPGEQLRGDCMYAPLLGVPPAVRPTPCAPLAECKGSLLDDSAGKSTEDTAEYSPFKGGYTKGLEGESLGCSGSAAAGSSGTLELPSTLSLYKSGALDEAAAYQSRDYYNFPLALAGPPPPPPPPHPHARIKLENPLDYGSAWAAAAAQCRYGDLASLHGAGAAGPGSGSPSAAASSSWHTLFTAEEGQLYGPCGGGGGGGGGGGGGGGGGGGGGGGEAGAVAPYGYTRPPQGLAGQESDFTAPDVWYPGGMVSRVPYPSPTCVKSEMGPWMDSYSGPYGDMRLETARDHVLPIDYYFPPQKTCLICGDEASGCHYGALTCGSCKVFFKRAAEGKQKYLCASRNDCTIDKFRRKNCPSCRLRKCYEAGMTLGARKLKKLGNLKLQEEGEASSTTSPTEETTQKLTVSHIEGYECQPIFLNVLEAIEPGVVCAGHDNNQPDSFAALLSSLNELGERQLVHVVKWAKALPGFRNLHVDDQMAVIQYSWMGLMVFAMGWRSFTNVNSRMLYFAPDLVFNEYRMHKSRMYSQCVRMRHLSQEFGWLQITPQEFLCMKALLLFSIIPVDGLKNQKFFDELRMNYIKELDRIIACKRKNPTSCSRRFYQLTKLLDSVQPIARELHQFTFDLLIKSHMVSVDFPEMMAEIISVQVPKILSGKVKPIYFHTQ
Compound,activation,outcome
COc1ccc2cc1Oc1ccc(cc1)C[C@H]1c3c(cc4c(c3Oc3cc5c(cc3OC)CCN(C)[C@@H]5C2)OCO4)CCN1C,-9.62% [at 42.5 µM] (inactive),
CCOc1ccc2ccccc2c1C(=O)N[C@@H]1C(=O)N2[C@@H]1SC(C)(C)[C@@H]2C(=O)O,0.276% [at 42.5 µM] (inactive),
O=C(/C=C/c1ccccc1)OC/C=C/c1ccccc1,-3.78% (inactive),
CCN(CC)c1ccc2c(-c3ccc(S(=O)(=O)O)cc3S(=O)(=O)[O-])c3ccc(=[N+](CC)CC)cc-3oc2c1,-5.25% (inactive),
Cc1c(N)cccc1C(F)(F)F,0.557% [at 42.5 µM] (inactive),
CN(C)Cc1ccccc1O,-0.361% (inactive),
FC(F)(F)c1cccc(Cl)c1,-1.13% (inactive),
Cc1cccc(C)c1NC(=O)c1ccc(N)cc1,-0.121% [at 42.5 µM] (inactive),
Cc1c2ccccc2c(C)c2c1ccc1ccccc12,,inactive
COc1c(C)c2c(c(O)c1C/C=C(\C)CCC(=O)OCCN1CCOCC1)C(=O)OC2,-0.646% [at 42.5 µM] (inactive),
CN1CCN2c3ccccc3Cc3ccccc3C2C1 (stereo not given),-3.99% [at 42.5 µM] (inactive),
CC(=O)OCC=C(C)C,-1.37% [at 42.5 µM] (inactive),
CC1(C)[C@@H](O)CC[C@]2(C)[C@H]3C(=O)C=C4[C@@H]5C[C@@](C)(C(=O)O)CC[C@]5(C)CC[C@@]4(C)[C@]3(C)CC[C@@H]12,-1.57% (inactive),
CN(C)CCN1CCN(c2cccc(Cl)c2)C1=O,1.29% [at 42.5 µM] (inactive),
Clc1sc(Cl)c(Cl)c1Cl,0.952% (inactive),
O=S(=O)(O)c1ccc(Nc2nc(Nc3ccc(/C=C/c4ccc(Nc5nc(Nc6ccc(S(=O)(=O)O)cc6)nc(N(CCO)CCO)n5)cc4S(=O)(=O)O)c(S(=O)(=O)O)c3)nc(N(CCO)CCO)n2)cc1,0.237% [at 42.5 µM] (inactive),
Oc1c(I)cc(Cl)c2cccnc12,,inactive
CCOC(=O)Cn1cccc1-c1nc(-c2ccc(OC)cc2)c(-c2ccc(OC)cc2)s1,-0.456% [at 42.5 µM] (inactive),
c1ccsc1,1.32% (inactive),
CCCCCCCCCCCCOC(=O)c1ccc(O)cc1,-1.71% (inactive),

Compound,activation,outcome
Fc1ccc(C(c2ccc(F)cc2)N2CCNCC2)cc1,-6.68% [at 42.5 µM] (inactive),
CCCCC(CC)CN1CN(CC(CC)CCCC)CC(C)(N)C1 (stereo not given),-8.65% [at 42.5 µM] (inactive),
Cc1ccc(C)cc1,0.459% (inactive),
Cc1cc(C)c(/C=C2\C(=O)Nc3ccccc32)[nH]1,6.7% [at 42.5 µM] (inactive),
CCCC(=O)OCOC(=O)C1=C(C)NC(C)=C(C(=O)OC)C1c1cccc(Cl)c1Cl (stereo not given),8.08% [at 42.5 µM] (inactive),
CC(C)OC(=O)C(O)(CC(=O)O)CC(=O)O,-2.84% (inactive),
CCCCCCOC(=O)C(C)CC (stereo not given),-0.264% (inactive),
C=CC(=O)Nc1cc2c(Nc3ccc(F)c(Cl)c3)ncnc2cc1OCCCN1CCOCC1,-10.2% [at 42.5 µM] (inactive),
CC(C)(C)NSc1nc2ccccc2s1,3.48% (inactive),
C=CC(=O)OCCOC(=O)C=C,2.51% (inactive),
NC(=S)NC(N)=S,-0.445% (inactive),
CC(CO)Oc1ccccc1 (stereo not given),1.78% (inactive),
NC(=O)c1cccc([N+](=O)[O-])c1,-0.0889% (inactive),
OC[C@H]1O[C@H](O[C@H]2O[C@H](CO)[C@@H](O)[C@H](O)[C@H]2O)[C@H](O)[C@@H](O)[C@@H]1O,2.47% (inactive),
COC1=C(OC)C(=O)C(CCCCCCCCCCO)=C(C)C1=O,-9.29% [at 42.5 µM] (inactive),
CCCc1ccc(OCC(=O)N2CCN(C(=O)COc3ccc(CCC)cc3OC)CC2)c(OC)c1,-10.1% [at 42.5 µM] (inactive),
CN(C)c1ccc(C(=C2C=CC(=[N+](C)C)C=C2)c2ccc(N(C)C)cc2)cc1,,inactive
CN(C)[C@@H](CCOc1cccc2ccccc12)c1ccccc1,-8.8% [at 42.5 µM] (inactive),
Nc1cc(Cl)c(O)c(Cl)c1,1.58% (inactive),
CC(C)Cn1cnc2c(N)nc3ccccc3c21,-5.94% [at 19 µM] (inactive),
